# Inconclusive results are not listed. Where a call stands in place of a potency, no number is given. Active and inactive are the calls of the source. Calls follow the shape of the dose curve; as a rule, active = well fitted activation curve with a large enough effect in the signal ratio in the repeat runs (not every such curve was filed as active); inconclusive = weak or mixed curves, or effect the other way; inactive = no such curve, though single readings can be large or run the other way; the % refers to the signal ratio.
# Target: Peroxisome proliferator-activated receptor gamma (Homo sapiens) (UniProt P37231)
# Sequence (P37231 whole entry, looked up): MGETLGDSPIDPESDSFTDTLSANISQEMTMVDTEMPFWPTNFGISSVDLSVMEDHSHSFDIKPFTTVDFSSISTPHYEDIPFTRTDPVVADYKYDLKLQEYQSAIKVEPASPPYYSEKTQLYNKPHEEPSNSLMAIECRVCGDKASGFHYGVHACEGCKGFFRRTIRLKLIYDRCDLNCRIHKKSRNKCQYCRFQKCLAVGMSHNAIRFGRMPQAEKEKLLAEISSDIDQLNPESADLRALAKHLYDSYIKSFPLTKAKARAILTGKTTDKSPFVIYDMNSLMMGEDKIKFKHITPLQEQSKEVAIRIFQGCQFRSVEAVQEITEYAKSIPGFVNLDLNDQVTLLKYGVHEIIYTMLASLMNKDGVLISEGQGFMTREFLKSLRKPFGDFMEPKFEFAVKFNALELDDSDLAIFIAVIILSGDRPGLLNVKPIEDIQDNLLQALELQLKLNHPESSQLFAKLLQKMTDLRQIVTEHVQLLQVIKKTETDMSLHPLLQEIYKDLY
# Assay: qHTS assay to identify small molecule agonists of the peroxisome proliferator-activated receptor gamma (PPARg) signaling pathway (AID 743094)
# Details: HEK293H PPARg-UAS-bla, beta-lactamase FRET ratio, 17 h; series mostly up to 57 µM
# From the text: U.S. Tox21 Program National Center for Advancing Translational Sciences [NCATS] NIH Chemical Genomics Center [NCGC] U.S. Environmental Protection Agency [EPA] National Institutes of Environmental Health Sciences [NIEHS] National Toxicology Program [NTP] U.S. Food and Drug Administration [FDA] Tox21 Assay Overview: The peroxisome proliferator-activated receptors (PPARs) are lipid-activated transcription factors of the nuclear receptor superfamily with three distinct subtypes namely PPAR alpha, PPAR delta (also called PPAR beta) and PPAR gamma (PPARg). All these subtypes heterodimerize with Retinoid X receptor (RXR) and these heterodimers regulate transcription of various genes. PPAR-gamma receptor (glitazone receptor) is involved in the regulation of glucose and lipid metabolism. To identify the compounds that activate PPAR-gamma signaling, GeneBLAzer PPAR gamma UAS-bla HEK293H cell line (Invitrogen, Carlsbad, CA, USA) containing a beta-lactamase reporter gene under control of the control of an upstream activator sequence (UAS) stably integrated into HEK293H cells was used to screen Tox21 compound library.
# Tox21 Assay Protocol Summary: PPARg-bla cells were dispensed at 3000 cells/6uL/well in 1536-well black wall/clear bottom plates using a Multidrop Combi (Thermo Fisher Scientific, Waltham, MA) dispenser. After the assay plates were incubated at 37C and 5% CO2 for 5 h, 23 nL of compounds dissolved in DMSO, positive controls or DMSO only was transferred to the assay plate by a Pintool station (Kalypsys, San Diego, CA). The assay plates were incubated at 37C for 17 h. After 1 uL of LiveBLAzerTM B/G FRET substrate was added using a Bioraptr Flying Reagent Dispenser (FRD) workstation (Beckman Coulter, Indianapolis, IN, USA), the plates were incubated at room temperature for 1 h, and fluorescence intensity was measured by an Envision plate reader (PerkinElmer, Shelton, CT).
# Potency is read from the fitted curve at half-maximal effect.
row,SMILES,Potency
1,O=C1CCCCCN1,inactive
2,C=CC(=O)NC(C)(C)CS(=O)(=O)O,inactive
3,COc1cc(C=O)ccc1O,inactive
4,Cc1c(N(C)CS(=O)(=O)O)c(=O)n(-c2ccccc2)n1C,inactive
5,C=C(C)C(N)=O,inactive
6,CC(C)(C)NCC(O)c1ccc(O)c(CO)c1 (stereo not given),inactive
7,CCCCOCCOCCOC(C)=O,inactive
8,O=C(O)Cc1cccc2ccccc12,27.5 µM (active)
9,NC(=O)c1ccc([N+](=O)[O-])cc1Cl,inactive
10,CC(=O)CCC(C)C,inactive
11,CCCCCCCCCCCCCC(=O)OC(C)C,inactive
12,C=C(C)OC(C)=O,inactive
13,CCCCCCCC(=O)OCC(O)CO (stereo not given),inactive
14,COc1ccccc1NC(=O)CC(C)=O,inactive
15,C=CCOC(=O)CC(C)C,inactive
16,O=c1c(-c2ccc(O)cc2)coc2cc(O)cc(O)c12,inactive
17,CCCCNC(=O)NS(=O)(=O)c1ccc(N)cc1,inactive
18,OCCCc1ccccc1,inactive
19,CCCCCCCCCCCCCCCCCC(=O)OCC(O)CO (stereo not given),inactive
20,N[C@@H](Cc1c[nH]c2ccccc12)C(=O)O,inactive

row,SMILES,Potency
1,c1ccc2[nH]c(-c3cscn3)nc2c1,inactive
2,Oc1cccc(O)c1,inactive
3,COc1cc2c(c(OC)c1OC)-c1ccc(OC)c(=O)cc1[C@@H](NC(C)=O)CC2,inactive
4,NCCNc1cccc2ccccc12,inactive
5,C1CNCCN1,inactive
6,CCCCOC(=O)CCCCCCCCC(=O)OCCCC,inactive
7,NC(=O)N/N=C/c1ccc([N+](=O)[O-])o1,inactive
8,COC(=O)c1ccc(O)cc1,inactive
9,Cc1cnc(NC(=O)C2=C(O)c3ccccc3S(=O)(=O)N2C)s1,inactive
10,CCn1cc(C(=O)O)c(=O)c2ccc(C)nc21,inactive
11,CCCCCCCCOc1ccc(C(=O)c2ccccc2)c(O)c1,inactive
12,Cn1cnc2c1c(=O)[nH]c(=O)n2C,inactive
13,Nc1ccc(N=Nc2ccccc2)c(N)n1,inactive
14,COCCOCCOC,inactive
15,COCC(C)N (stereo not given),inactive
16,CC(=O)c1ccc(S(=O)(=O)NC(=O)NC2CCCCC2)cc1,inactive
17,CC(C)=CCC/C(C)=C/CO,inactive
18,CC(C)Cc1ccc(C(C)C(=O)O)cc1 (stereo not given),inactive
19,C[C@]12CC[C@@H]3c4ccc(O)cc4C[C@@H](CCCCCCCCCS(=O)CCCC(F)(F)C(F)(F)F)[C@H]3[C@@H]1CC[C@@H]2O (stereo not given in full),inactive
20,CO[C@H]1C=CO[C@@]2(C)Oc3c(C)c(O)c4c(O)c(c(/C=N/N5CCN(C)CC5)c(O)c4c3C2=O)NC(=O)/C(C)=C\C=C[C@H](C)[C@H](O)[C@@H](C)[C@@H](O)[C@@H](C)[C@H](OC(C)=O)[C@@H]1C,inactive

# Source: PubChem BioAssay (Tox21)
